Measured values taken from the supplement of paper PMC8253809.

Tests used:
Assay in all cases: growth inhibition (% activity, log2 RLU normalised to DMSO / staurosporine); higher = more growth inhibition
Details in all cases: 33 µM
DIPGX29 = tested on: DIPGX29 (H3.3 K27M diffuse intrinsic pontine glioma line)
How it was run: (§1)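 In triplicate, pHGG cell lines and H9-derived neural stem cells were treated for 7 days at 37 °C, 5% CO2 with approved drugs at a single final concentration of about 33 μM, added by pin tool. CellTiter-Glo luminescence, after log2 transformation, was normalised on each plate to % activity between solvent and positive control wells. Growth inhibition is reported as the median across replicates.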

DIPGX37 = tested on: DIPGX37 (H3.3 K27M diffuse intrinsic pontine glioma line)
How it was run: as §1

DIPGX7 = tested on: DIPGX7 (H3.3 K27M diffuse intrinsic pontine glioma line)
How it was run: as §1

DIPGX9 = tested on: DIPGX9 (diffuse intrinsic pontine glioma line)
How it was run: as §1

HGGX39 = tested on: HGGX39 (paediatric high-grade glioma line)
How it was run: as §1

HGGX6 = tested on: HGGX6 (H3.3 G34R paediatric high-grade glioma line)
How it was run: as §1

HNSC = tested on: HNSC
How it was run: as §1

SUDIPGIV = tested on: SUDIPGIV (diffuse intrinsic pontine glioma line)
How it was run: as §1

SUDIPGVI = tested on: SUDIPGVI (diffuse intrinsic pontine glioma line)
How it was run: as §1

SUDIPGXIII = tested on: SUDIPGXIII (diffuse intrinsic pontine glioma line)
How it was run: as §1

Compound	growth inhibition (DIPGX29) [%]	growth inhibition (DIPGX37) [%]	growth inhibition (DIPGX7) [%]	growth inhibition (DIPGX9) [%]	growth inhibition (HGGX39) [%]	growth inhibition (HGGX6) [%]	growth inhibition (HNSC) [%]	growth inhibition (SUDIPGIV) [%]	growth inhibition (SUDIPGVI) [%]	growth inhibition (SUDIPGXIII) [%]
CCCCCOC(=O)Nc1nc(=O)n([C@@H]2O[C@H](C)[C@@H](O)[C@H]2O)cc1F	-0.544	1.13	0.087	0.193	1.46	0.0555	-0.694	-0.463	0.998	1.54
Cc1nnc(NS(=O)(=O)c2ccc(N)cc2)s1	2.52	1.32	1.72	2.78	0.783	-1.19	44.8	2.1	1.77	-1.87
O=P(O)(O)C(Cl)(Cl)P(=O)(O)O	0.766	-0.716	0.292	1.96	2.08	-0.402	0.239	0.894	2.08	-0.0137
CNC[C@H](O)[C@@H](O)[C@H](O)[C@H](O)CO	1.22	3.72	2.92	1.9	4.71	1.37	3.01	2.28	3.8	-1.42
CNCCC(Oc1ccc(C(F)(F)F)cc1)c1ccccc1 (stereo not given)	8.11	2.62	1.4	0.851	2.21	0.48	1.75	1.62	0.57	2.42
CCOC(=O)[C@H](CCc1ccccc1)N[C@@H](C)C(=O)N1Cc2cc(OC)c(OC)cc2C[C@H]1C(=O)O	-2.18	-2.28	-0.52	-1.23	-1.86	-4.51	12.2	-0.334	-11	1.38
CCn1cc(C(=O)O)c(=O)c2cnc(N3CCCC3)nc21	-2.15	-2.01	-0.632	-0.749	-1.43	0.0128	-2.86	-0.463	-0.722	-2.7
CNC(=O)CN(CCN(CCN(CC(=O)[O-])CC(=O)NC)CC(=O)[O-])CC(=O)[O-].[Gd+3]	-2.04	-0.306	-1.48	-2.31	-1.74	1.15	-6.04	-1.08	-1.67	0.753
NCCNCCNCCNCCN	1.8	3.32	2.9	2.04	2.02	3.41	4.1	5.08	4.87	0.192
Nc1nc2[nH]cnc2c(=S)[nH]1	23.3	12.5	5.75	17.2	25	18.7	63.7	42.5	-1.02	2.55
CC(=O)Oc1ccccc1C(=O)Nc1ncc([N+](=O)[O-])s1	0.503	4.15	3.15	1.52	3.31	1.98	7.17	3.07	1.06	63.6
CCn1cc(C(=O)O)c(=O)c2cc(F)c(N3CCNC(C)C3)c(F)c21 (stereo not given)	-4.04	-2.84	-0.94	-2.66	-4.99	-5.88	9.04	-2.28	-4.26	1.13
CCCSc1ccc2[nH]c(NC(=O)OC)nc2c1	7.72	7.1	6.94	11.9	15.5	7.25	61.3	19	-3.32	4.87
CCCCC(=O)O[C@H]1CC[C@H]2[C@@H]3CCc4cc(O)ccc4[C@H]3CC[C@]12C	2.95	4.39	2.96	8.03	1.99	-1.05	72.8	2.52	-2.97	1.55
CCC(C)(C)C(=O)O[C@H]1C[C@@H](C)C=C2C=C[C@H](C)[C@H](CC[C@@H]3C[C@@H](O)CC(=O)O3)[C@H]21	6.91	-7.26	9.48	1.4	15.7	11.3	60.4	19	-11.4	3.91
Cc1cc(N)c2ccccc2[n+]1CCCCCCCCCC[n+]1c(C)cc(N)c2ccccc21	39.6	46.2	35.4	41.1	55.5	36.2	57.8	50	50.9	52.5
CN(C)c1ccc(O)c2c1C[C@H]1C[C@H]3[C@H](N(C)C)C(=O)C(C(N)=O)=C(O)[C@@]3(O)C(=O)C1=C2O	-4.52	-0.19	0.692	-1.39	3.12	-2.93	5.14	2.56	-1.8	1.96
